What all share (conditions): mRNA level, 48 h; actives raise or lower the signal
Read-out in assay [1]: Insulin-like growth factor-binding protein 1 (IGFBP1), IGFBP1 (gene 3484)
Briefly: LTEA_HepaRG_IGFBP1: Life Technologies and Expression Analysis (LTEA) Assay for Insulin-like growth factor-binding protein 1 (IGFBP1) using HepaRG (AID 2283508). The gist of the method: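 Read-out is qRT-PCR transcript level normalized to three housekeeping genes, fitted in both directions against 0.5% DMSO. Differentiated HepaRG cells received eight half-log concentrations (top 100 uM) in duplicate for 48 h in serum-free induction medium.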

Read-out in assay [2]: Interleukin 6 (IL6), IL6 (gene 3569)
Briefly: LTEA_HepaRG_IL6: Life Technologies and Expression Analysis (LTEA) Assay for Interleukin 6 (IL6) using HepaRG (AID 2283509). The essentials: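 Changes in IL6 mRNA, up or down relative to 0.5% DMSO controls, were derived from concentration-response curves in human HepaRG cells treated for 48 h at up to 100 uM, with ACTB, GAPDH and POLR2A as normalizers.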

Read-out in assay [3]: Interleukin 6 Receptor (IL6R), IL6R (gene 3570)
Briefly: LTEA_HepaRG_IL6R: Life Technologies and Expression Analysis (LTEA) Assay for Interleukin 6 Receptor (IL6R) using HepaRG (AID 2283510).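 On AC50: differentiated human HepaRG liver cells in serum-free induction medium; TaqMan qRT-PCR signal normalized to ACTB GAPDH and POLR2A housekeeping genes.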 The gist of the method:
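In this HepaRG screen, test chemicals act on cells for 48 h at up to 100 uM (eight half-log points, duplicate wells). IL6R expression is quantified by qRT-PCR after normalization to ACTB, GAPDH and POLR2A, with DMSO as baseline.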

Read-out in assay [4]: Potassium channel subfamily K member 1 (KCNK1), KCNK1 (gene 3775)
Briefly: LTEA_HepaRG_KCNK1: Life Technologies and Expression Analysis (LTEA) Assay for Potassium channel subfamily K member 1 (KCNK1) using HepaRG (AID 2283511). The gist of the method: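 Human HepaRG cultures receive test chemicals for 48 h in 0.5% DMSO, top concentration 100 uM with half-log dilutions. Induction or suppression of KCNK1 mRNA relative to DMSO is derived by bidirectional fitting of qRT-PCR data.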

Read-out in assay [5]: Keratin 19 (KRT19), KRT19 (gene 3880)
Briefly: LTEA_HepaRG_KRT19: Life Technologies and Expression Analysis (LTEA) Assay for Keratin 19 (KRT19) using HepaRG (AID 2283512). The gist of the method: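 KRT19 transcript measured by TaqMan qRT-PCR, referenced to three housekeeping genes, after HepaRG cells received test chemicals for 48 h. Eight half-log concentrations, top 100 uM, 0.5% DMSO vehicle; increases and decreases both fitted.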

Read-out in assay [6]: JUN Transcription Factor, JUN (gene 3725)
Briefly: LTEA_HepaRG_JUN: Life Technologies and Expression Analysis (LTEA) Assay for JUN Transcription Factor using HepaRG (AID 2283513). The gist of the method: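 Gene-expression endpoint: JUN mRNA (qRT-PCR, normalized to three reference genes) in HepaRG cultures treated 48 h with chemicals, duplicate wells, 100 uM maximum with half-log dilutions; bidirectional fitting relative to 0.5% DMSO.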

Read-out in assay [7]: MicroRNA 122 (MIR122), gene 406906
Briefly: LTEA_HepaRG_MIR122: Life Technologies and Expression Analysis (LTEA) Assay for MicroRNA 122 (MIR122) using HepaRG (AID 2283516). Further: the transcript read is the microRNA miR-122. The gist of the method: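 Changes in transcript abundance, up or down relative to 0.5% DMSO vehicle, were scored after 48 h chemical treatment of HepaRG cells (maximum 100 uM). Quantification used TaqMan qRT-PCR normalized to housekeeping genes.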

Read-out in assay [8]: matrix metalloproteinase-10 (MMP10), MMP10 (gene 4319)
Briefly: LTEA_HepaRG_MMP10: Life Technologies and Expression Analysis (LTEA) Assay for matrix metalloproteinase-10 (MMP10) using HepaRG (AID 2283517). The gist of the method:
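In differentiated HepaRG cultures kept in 0.5% DMSO, test chemicals act for 48 h over an eight-point range with a top dose of 100 uM. Expression is then quantified by TaqMan RT-PCR against ACTB, GAPDH and POLR2A.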

Read-out in the next assay: MYC, MYC (gene 4609)
Briefly: LTEA_HepaRG_MYC: Life Technologies and Expression Analysis (LTEA) Assay for MYC using HepaRG (AID 2283518). The essentials: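 MYC transcript changes, up or down relative to 0.5% DMSO, from TaqMan qRT-PCR normalized to three housekeeping genes. Human HepaRG cultures received chemicals for 48 h at eight half-log concentrations up to 100 uM, in duplicate.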

Read-out in assay [9]: matrix metalloproteinase-3 (MMP3), MMP3 (gene 4314)
Briefly: LTEA_HepaRG_MMP3: Life Technologies and Expression Analysis (LTEA) Assay for matrix metalloproteinase-3 (MMP3) using HepaRG (AID 2283519). The essentials:
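Human liver HepaRG cultures received chemicals (top concentration 100 uM, 0.5% DMSO) for 48 h in duplicate. MMP3 mRNA induction or loss was then assessed via TaqMan qRT-PCR with housekeeping-gene normalisation.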

Read-out in assay [10]: Paternally Expressed 10 (PEG10), PEG10 (gene 23089)
Briefly: LTEA_HepaRG_PEG10: Life Technologies and Expression Analysis (LTEA) Assay for Paternally Expressed 10 (PEG10) using HepaRG (AID 2283520).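 On AC50: PEG10 transcript by qRT-PCR normalised to ACTB GAPDH and POLR2A.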 The essentials:
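After 48 h exposure of differentiated HepaRG cells (0.5% DMSO vehicle, eight concentrations up to 100 uM, duplicates), PEG10 mRNA was measured by TaqMan qRT-PCR. Values were normalised to endogenous control genes and analysed bidirectionally against vehicle.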

Read-out in assay [11]: Protein phosphatase 2A (PPP2R4), PTPA (gene 5524)
Briefly: LTEA_HepaRG_PPP2R4: Life Technologies and Expression Analysis (LTEA) Assay for Protein phosphatase 2A (PPP2R4) using HepaRG (AID 2283522). The essentials: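 Using HepaRG cultures maintained in 0.5% DMSO, chemicals are tested 48 h at up to 100 uM in duplicate. Induction or suppression of PPP2R4 mRNA, measured by qRT-PCR, is fitted bidirectionally against the vehicle baseline.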

Read-out in assay [12]: Phosphatase and tensin (PTEN), PTEN (gene 5728)
Briefly: LTEA_HepaRG_PTEN: Life Technologies and Expression Analysis (LTEA) Assay for Phosphatase and tensin (PTEN) using HepaRG (AID 2283523). The essentials: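 Expression of PTEN is quantified in the human liver line HepaRG following two days of dosing (top concentration 100 uM, half-log dilutions, 0.5% DMSO). Values derive from bidirectional curve fitting relative to DMSO controls.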

Read-out in assay [13]: solute carrier (SLC22A1), SLC22A1 (gene 6580)
Briefly: LTEA_HepaRG_SLC22A1: Life Technologies and Expression Analysis (LTEA) Assay for solute carrier (SLC22A1) using HepaRG (AID 2283524).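 On AC50: differentiated human HepaRG liver cells in serum-free induction medium; TaqMan qRT-PCR normalized to ACTB GAPDH and POLR2A housekeeping genes.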 The gist of the method: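 Transcript induction or suppression of SLC22A1 in human HepaRG cultures is scored after 48 h chemical treatment, with DMSO (0.5%) as baseline for bidirectional fitting. Concentrations span eight half-log points topping at 100 uM.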

Read-out in assay [14]: Pyruvate Dehydrogenase Kinase 4 (PDK4), PDK4 (gene 5166)
Briefly: LTEA_HepaRG_PDK4: Life Technologies and Expression Analysis (LTEA) Assay for Pyruvate Dehydrogenase Kinase 4 (PDK4) using HepaRG (AID 2283525). The gist of the method: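 Eight-point, half-log concentration series (max 100 uM, 0.5% DMSO) applied to differentiated HepaRG cells for 48 h in duplicate. Endpoint: PDK4 mRNA induction or repression by qRT-PCR against DMSO baseline.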

Read-out in assay [15]: NAD(P)H dehydrogenase [quinone] 1 (NQO1), NQO1 (gene 1728)
Briefly: LTEA_HepaRG_NQO1: Life Technologies and Expression Analysis (LTEA) Assay for NAD(P)H dehydrogenase [quinone] 1 (NQO1) using HepaRG (AID 2283526). The essentials:
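In this assay, gene expression is read by qRT-PCR after 48 h exposure of HepaRG cells to eight concentrations (max 100 uM, half-log) in 0.5% DMSO. Each chemical runs in duplicate, and activity is scored relative to vehicle.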

Read-out in assay [16]: Nuclear factor erythroid 2-related factor 2 (Homo sapiens) (UniProt Q16236)
Briefly: LTEA_HepaRG_NFE2L2: Life Technologies and Expression Analysis (LTEA) Assay for Nuclear factor erythroid 2-related factor 2 (NFE2L2) Transcription Factor using HepaRG (AID 2283527).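 Further: TaqMan qRT-PCR transcript level normalised to ACTB GAPDH and POLR2A housekeeping genes.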 The gist of the method:
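Human liver HepaRG line treated in duplicate for 48 h with an eight-point series topping at 100 uM. Gene expression of NFE2L2 by qRT-PCR, bidirectionally fitted against the vehicle control.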

Read-out in assay [17]: Lipoprotein lipase (LPL), LPL (gene 4023)
Briefly: LTEA_HepaRG_LPL: Life Technologies and Expression Analysis (LTEA) Assay for Lipoprotein lipase (LPL) using HepaRG (AID 2283515). The gist of the method: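 Concentration-response testing used half-log steps from 100 uM in 0.5% DMSO on human HepaRG cells, 48 h, duplicate wells. Phenobarbital 1 mM served as induction control; LPL mRNA was normalized to ACTB, GAPDH, POLR2A.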

Active and inactive are the calls of the source. How the source made its calls: active means hit-call score of the fitted dose curve at least 0.9, where 1 is the maximum; inactive means score below 0.9.

Sequence of Nuclear factor erythroid 2-related factor 2 (Homo sapiens) (Q16236 whole entry, looked up): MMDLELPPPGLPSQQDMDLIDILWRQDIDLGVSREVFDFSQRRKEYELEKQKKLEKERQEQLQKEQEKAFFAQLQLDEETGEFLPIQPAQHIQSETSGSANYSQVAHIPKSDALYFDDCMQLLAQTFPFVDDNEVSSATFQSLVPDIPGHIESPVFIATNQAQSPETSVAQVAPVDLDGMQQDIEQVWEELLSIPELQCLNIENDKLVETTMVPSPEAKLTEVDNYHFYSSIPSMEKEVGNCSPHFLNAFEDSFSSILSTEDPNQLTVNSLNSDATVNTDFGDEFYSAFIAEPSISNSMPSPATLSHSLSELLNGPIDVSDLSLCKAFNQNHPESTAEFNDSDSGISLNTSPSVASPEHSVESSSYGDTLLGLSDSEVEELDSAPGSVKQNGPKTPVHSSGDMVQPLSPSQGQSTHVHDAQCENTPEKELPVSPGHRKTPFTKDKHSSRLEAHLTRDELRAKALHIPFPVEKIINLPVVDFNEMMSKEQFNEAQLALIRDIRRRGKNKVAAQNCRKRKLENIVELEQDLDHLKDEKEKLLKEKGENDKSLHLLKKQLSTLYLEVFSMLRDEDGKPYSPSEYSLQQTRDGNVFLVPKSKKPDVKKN

As for `CC(C)[C@H](C(=O)O[C@H](C#N)c1cccc(Oc2ccccc2)c1)c1ccc(Cl)cc1`, the molecule was called inactive in [1], in [2], in [3], in [4], in assay [5] and in assay [6]. Further, the outcome in assay [7] is “inactive”; in [8], “inactive”; with MYC, MYC (gene 4609), “inactive”; in assay [11] it was “inactive”; in [12], “inactive”; in assay [13] it was “inactive”. In addition, the result in assay [14], in [15] and in [16] was inactive. The half-maximal activity concentration (AC50) in [9] is 50 µM (active); in assay [10], 30.3 µM (active).

With `O=c1ccc(=O)[nH][nH]1`, the call in assay [1], in assay [2], in [3], in assay [4], in assay [5] and in assay [6] was inactive. Also, the outcome was “inactive” in assay [7]; “inactive” in [8]; “inactive” with MYC, MYC (gene 4609); “inactive” in assay [9]; “inactive” in [10]; “inactive” in assay [11]. Also, the molecule was classed as inactive in assay [12], in assay [13], in [14], in assay [15] and in assay [16].

Turning to `CCOP(=S)(OCC)OC(Cl)C(Cl)(Cl)Cl` (stereo not given), the molecule was classed as inactive in assay [1], in assay [2], in assay [3], in assay [4], in [5] and in assay [6]. Further, the outcome was “inactive” in [17]; “inactive” in [7]; “inactive” in assay [8]; “inactive” with MYC, MYC (gene 4609); “inactive” in assay [9]; “inactive” in [10]. The result in assay [11], in [12], in [13], in assay [14], in assay [15] and in assay [16] was inactive.

Consider `CC[C@H](C)[C@H]1O[C@]2(C=C[C@@H]1C)C[C@@H]1C[C@@H](C/C=C(\C)[C@@H](O[C@H]3C[C@H](OC)[C@@H](O[C@H]4C[C@H](OC)[C@@H](NC)[C@H](C)O4)[C@H](C)O3)[C@@H](C)/C=C/C=C3\CO[C@@H]4[C@H](O)C(C)=C[C@@H](C(=O)O1)[C@]34O)O2`, for which the AC50 in [1] is 14.6 µM (active); in [2], 21.3 µM (active); in assay [3] it was 22.6 µM (active); in [4], 22.5 µM (active); in assay [6], 26.5 µM (active); in assay [7] it was 55.6 µM (active). The AC50 in assay [8] is 29.4 µM (active); in the assay with MYC, MYC (gene 4609), 32 µM (active); in assay [9] it was 92.9 µM (active); in [10] it was 13.3 µM (active); in assay [11], 33.3 µM (active); in assay [12], 23.5 µM (active). Further, the figures for the AC50 in [13], in assay [14] and in [15] were 23.8 µM (active), 91.9 µM (active) and 31.7 µM (active), respectively. The molecule was classed as inactive in [5] and in [16].

Turning to `CC1=NNC(=O)N(/N=C/c2cccnc2)C1`, the molecule was called inactive in [1], in assay [2], in assay [3], in assay [4], in assay [5] and in [6]. Besides, the outcome in assay [7] is “inactive”; in assay [8], “inactive”; with MYC, MYC (gene 4609), “inactive”; in assay [9], “inactive”; in assay [10], “inactive”; in [11] it was “inactive”. For the same molecule, the call in assay [12], in assay [13], in [14], in [15] and in [16] was inactive.

With `COP(=O)(OC)OC(Br)C(Cl)(Cl)Br` (stereo not given), the molecule was called inactive in [1], in assay [3], in [4], in [5], in assay [6] and in assay [17]. The outcome was “inactive” in [8]; “inactive” with MYC, MYC (gene 4609); “inactive” in assay [9]; “inactive” in assay [10]; “inactive” in assay [11]; “inactive” in [12]. Moreover, the result in assay [13], in assay [14] and in assay [16] was inactive. Also, the AC50 in assay [2] is 50 µM (active); in [15], 21.1 µM (active).

Consider `CCOP(=O)(NC(C)C)Oc1ccc(SC)c(C)c1` (stereo not given), for which the outcome in assay [1], in [2], in assay [3], in [4], in assay [5] and in [6] was inactive. Also, the outcome in [7] was “inactive”; in assay [8], “inactive”; with MYC, MYC (gene 4609), “inactive”; in assay [9], “inactive”; in assay [11] it was “inactive”; in [12], “inactive”. Moreover, the molecule was called inactive in [13], in [14], in [15] and in assay [16]. Besides, in assay [10], the concentration at half-maximal activity (AC50) is 50 µM (active).

Broadly, the AC50 is the concentration at which the activity in the assay is half-maximal.
